Reference: PubChem BioAssay AID1159580 (chemical genetic matrix, 2015)
Several values for one entry are separate records, joined by “and”; a condition that tells them apart may be missing. Equal values may be shown once. Hit rate of the full screen: of about 5,500 compounds, about 2,000 (36%) were called active. About 18% were inconclusive and are not listed. Rule as the data show it: active = normalized growth mostly below about 0.91 (no sharp cut-off); inconclusive = no clear call, values can overlap the other calls; inactive = mostly above about 0.92. The list shows a part of the results.

Assay: chemical genetic growth profiling, strain panel (AID 1159580);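 also: tested at 20 µM; growth read once vehicle control cultures reached saturation at 30 °C; 1 = growth at the plate median or of vehicle wells; lower values mean less growth of the strain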
Details: S. cerevisiae deletion strains, growth OD

Measured: normalized growth

O=C(Oc1ccccc1C(=O)O)c1ccccc1O
inactive: locus YAL013W, strain DEP1, active compounds read low 0.985 | locus YAL021C, strain ccr4, active compounds read low 1 | locus YAL026C, strain drs2, active compounds read low 0.982 | locus YAL030W, strain snc1, active compounds read low 0.979 | locus YBL061C, strain skt5, active compounds read low 0.973 | locus YBR009C, strain hhf1, active compounds read low 1.01 | locus YBR021W, strain FUR4, active compounds read low 1 | locus YBR023C, strain chs3, active compounds read low 1 | locus YBR171W, strain sec66, active compounds read low 0.941 | locus YBR229C, strain ROT2, active compounds read low 0.955 | locus YBR231C, strain swc5, active compounds read low 0.984 | locus YBR279W, strain paf1, active compounds read low 1 | locus YCL011C, strain gbp2, active compounds read low 0.975 | locus YCL016C, strain dcc1, active compounds read low 1 | locus YCL029C, strain bik1, active compounds read low 0.985 | locus YCL069W, strain vba3, active compounds read low 0.986 | locus YCR088W, strain abp1, active compounds read low 0.972 | locus YDL005C, strain med2, active compounds read low 0.944 | locus YDL035C, strain GPR1, active compounds read low 0.964 | locus YDL040C, strain nat1, active compounds read low 0.982 | locus YDL074C, strain BRE1, active compounds read low 0.974 | locus YDL101C, strain DUN1, active compounds read low 0.98 | locus YDL185W, strain tfp1, active compounds read low 0.961 | locus YDL192W, strain arf1, active compounds read low 0.977 | locus YDR001C, strain nth1, active compounds read low 0.953 | locus YDR069C, strain doa4, active compounds read low 0.971 | locus YDR101C, strain arx1, active compounds read low 0.944 | locus YDR137W, strain rgp1, active compounds read low 0.972 | locus YDR159W, strain sac3, active compounds read low 0.978 | locus YDR162C, strain NBP2, active compounds read low 0.97 | locus YDR195W, strain ref2 0.897 | locus YDR297W, strain sur2, active compounds read low 0.997 | locus YDR318W, strain mcm21, active compounds read low 1 | locus YDR334W, strain swr1, active compounds read low 0.942 | locus YDR335W, strain msn5, active compounds read low 0.975 | locus YDR388W, active compounds read low 0.976 | locus YDR392W, strain spt3, active compounds read low 1 | locus YDR502C, strain sam2, active compounds read low 0.996 | locus YEL003W, strain gim4, active compounds read low 0.979 | locus YEL037C, strain rad23, active compounds read low 0.965 | locus YEL061C, strain CIN8 (second series), active compounds read low 0.978 | locus YEL061C, strain CIN8, active compounds read low 0.984 | locus YER015W, strain faa2, active compounds read low 0.989 | locus YER016W, strain bim1, active compounds read low 1 | locus YER110C, active compounds read low 0.983 | locus YER111C, strain swi4, active compounds read low 0.95 | locus YER155C, strain BEM2 (second series), active compounds read low 0.99 | locus YER155C, strain BEM2, active compounds read low 0.997 | locus YER167W, strain BCK2, active compounds read low 1 | locus YFR010W, strain ubp6, active compounds read low 0.966 | locus YGL078C, strain dbp3, active compounds read low 1.01 | locus YGL086W, strain mad1, active compounds read low 0.976 | locus YGL167C, strain pmr1, active compounds read low 0.937 | locus YGL173C, strain kem1, active compounds read low 0.979 | locus YGL227W, strain vid30, active compounds read low 0.98 | locus YGL240W, strain doc1, active compounds read low 0.985 | locus YGL248W, strain PDE1, active compounds read low 0.99 | locus YGL253W, strain hxk2, active compounds read low 0.968 | locus YGR135W, strain pre9, active compounds read low 1.06 | locus YGR252W, strain gcn5, active compounds read low 1.09 | locus YHR013C, strain ard1, active compounds read low 0.963 | locus YHR027C, strain rpn1, active compounds read low 0.985 | locus YHR030C, strain SLT2, active compounds read low 0.977 and 1 | locus YHR079C, strain IRE1 (second series), active compounds read low 0.98 | locus YHR079C, strain IRE1, active compounds read low 0.987 | locus YHR094C, strain hxt1, active compounds read low 0.977 | locus YHR129C, strain ARP1, active compounds read low 0.955 | locus YHR142W, strain chs7, active compounds read low 0.982 | locus YHR200W, strain rpn10, active compounds read low 0.987 | locus YIL066C, strain RNR3, active compounds read low 0.971 | locus YIL073C, strain SPO22, active compounds read low 1.03 | locus YIL125W, strain kgd1, active compounds read low 0.992 | locus YIR030C, strain dcg1, active compounds read low 0.992 | locus YJL092W, strain hpr5, active compounds read low 0.961 | locus YJL095W, strain BCK1 (second series), active compounds read low 0.972 | locus YJL095W, strain BCK1, active compounds read low 1.02 and 0.96 | locus YJL115W, strain asf1, active compounds read low 0.956 | locus YJL129C, strain trk1, active compounds read low 0.955 | locus YJL134W, strain LCB3, active compounds read low 0.985 | locus YJL154C, strain vps35, active compounds read low 0.933 | locus YJL164C, strain tpk1, active compounds read low 1.01 | locus YJL166W, strain qcr8, active compounds read low 0.964 | locus YJL168C, strain set2, active compounds read low 0.988 | locus YJL187C, strain SWE1 (second series), active compounds read low 0.966 | locus YJR043C, strain POL32, active compounds read low 0.975 | locus YJR066W, strain TOR1, active compounds read low 0.937 | locus YJR075W, strain HOC1, active compounds read low 0.978 | locus YKL009W, strain mrt4, active compounds read low 0.971 | locus YKL068W, active compounds read low 0.978 | locus YKL085W, strain MDH1 (second series), active compounds read low 0.998 | locus YKL085W, strain MDH1, active compounds read low 0.998 | locus YKL160W, strain elf1, active compounds read low 0.969 | locus YKR001C, strain vps1, active compounds read low 0.986 | locus YKR026C, strain gcn3, active compounds read low 0.923 | locus YKR091W, strain srl3, active compounds read low 0.984 | locus YLL001W, strain dnm1, active compounds read low 0.944 | locus YLL026W, active compounds read low 1 | locus YLL041C, strain sdh2, active compounds read low 0.968 | locus YLR027C, strain aat2, active compounds read low 0.984 | locus YLR039C, strain RIC1, active compounds read low 0.991 | locus YLR058C, strain SHM2, active compounds read low 0.971 | locus YLR102C, strain apc9, active compounds read low 0.993 | locus YLR113W, strain HOG1, active compounds read low 0.906 | locus YLR221C, strain rsa3, active compounds read low 1 | locus YLR258W, strain gsy2, active compounds read low 0.974 | locus YLR262C, strain YPT6 (second series), active compounds read low 0.925 | locus YLR262C, strain YPT6, active compounds read low 0.908 | locus YLR268W, strain sec22, active compounds read low 0.978 | locus YLR320W, strain mms22, active compounds read low 1 | locus YLR330W, strain CHS5, active compounds read low 0.988 | locus YLR342W, strain FKS1 (second series), active compounds read low 1 | locus YLR342W, strain FKS1, active compounds read low 0.979 | locus YLR357W, strain rsc2, active compounds read low 0.958 | locus YLR370C, strain arc18, active compounds read low 0.986 | locus YLR371W, strain rom2, active compounds read low 0.998 | locus YLR384C, strain iki3, active compounds read low 0.967 | locus YLR418C, strain cdc73, active compounds read low 1.03 | locus YML016C, strain PPZ1, active compounds read low 0.987 | locus YML032C, strain rad52, active compounds read low 0.976 | locus YML120C, strain ndi1, active compounds read low 0.967 | locus YML124C, strain tub3, active compounds read low 0.992 | locus YMR058W, strain fet3, active compounds read low 0.995 | locus YMR078C, strain ctf18, active compounds read low 0.988 | locus YMR125W, strain sto1, active compounds read low 0.93 | locus YMR129W, active compounds read low 0.968 | locus YMR205C, strain PFK2, active compounds read low 0.96 | locus YMR223W, strain ubp8, active compounds read low 1.02 | locus YMR231W, strain pep5, active compounds read low 0.956 | locus YMR307W, strain GAS1, active compounds read low 0.999 | locus YNL067W, strain RPL9B, active compounds read low 0.98 | locus YNL071W, strain lat1, active compounds read low 0.971 | locus YNL153C, strain GIM3, active compounds read low 0.982 | locus YNL183C, strain NPR1, active compounds read low 0.921 | locus YNL209W, strain ssb2, active compounds read low 0.981 | locus YNL233W, strain BNI4, active compounds read low 0.988 | locus YNL248C, strain rpa49, active compounds read low 0.997 | locus YNL250W, strain rad50, active compounds read low 0.995 | locus YNL271C, strain bni1, active compounds read low 0.993 | locus YNL298W, strain CLA4, active compounds read low 1.01 | locus YNL307C, strain MCK1, active compounds read low 0.986 | locus YNL322C, strain KRE1 (second series), active compounds read low 0.963 | locus YNR049C, strain mso1, active compounds read low 0.967 | locus YNR052C, strain pop2, active compounds read low 0.988 | locus YOL006C, strain TOP1, active compounds read low 1.02 | locus YOL012C, strain htz1 0.938 | locus YOL147C, strain pex11, active compounds read low 0.993 | locus YOR001W, strain rrp6, active compounds read low 0.984 | locus YOR061W, strain CKA2, active compounds read low 0.972 | locus YOR069W, strain VPS5, active compounds read low 0.986 | locus YOR070C, strain gyp1, active compounds read low 0.994 | locus YOR080W, strain dia2, active compounds read low 0.963 | locus YOR083W, strain WHI5, active compounds read low 0.996 | locus YOR106W, strain vam3, active compounds read low 0.958 | locus YOR136W, strain idh2, active compounds read low 0.982 | locus YOR144C, strain elg1, active compounds read low 0.984 | locus YOR184W, strain ser1, active compounds read low 0.986 | locus YOR231W, strain MKK1, active compounds read low 0.959 | locus YOR265W, strain rbl2, active compounds read low 0.98 | locus YOR270C, strain vph1, active compounds read low 0.931 | locus YOR290C, strain snf2, active compounds read low 1 | locus YOR316C, strain cot1, active compounds read low 0.97 | locus YPL051W, strain arl3, active compounds read low 0.993 | locus YPL055C, strain LGE1, active compounds read low 0.992 | locus YPL078C, strain atp4, active compounds read low 0.962 | locus YPL106C, strain sse1, active compounds read low 0.99 | locus YPL240C, strain hsp82, active compounds read low 0.982 | locus YPL256C, strain CLN2, active compounds read low 0.98 | locus YPR119W, strain clb2, active compounds read low 0.985 | locus YPR141C, strain kar3, active compounds read low 0.979 | locus YPR163C, strain tif3, active compounds read low 0.986 | locus YPR167C, strain met16, active compounds read low 0.998 | strain wtn01, active compounds read low 1.02
